Results: the supplement of paper PMC10849652
Of roughly 7,900 targets only a part is listed; those with a hit were picked by preference. About 0.6% of all pairs of compound and target were hits.

Tests used:
Test in all cases: log2 fold change, soluble protein after heating vs DMSO (PISA); higher = thermal stabilisation; K562 cells, 10 uM, 30 min; active = over 0.2 and 3.5 SD of the protein, either way, in both replicates (recomputed)
IRAK-1-4 Inhibitor I = compound: C1COCCN1CCN2C3=CC=CC=C3N=C2NC(=O)C4=CC(=CC=C4)[N+](=O)[O-] [IRAK-1-4 Inhibitor I]
In short: (§1)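 K562 cells at 2×10^6 cells/mL were treated for 30 min with 10 μM compound, and aliquots were heated for 3 min over 48°C-58°C before pooling. Extraction used PBS with 0.5% NP-40 at 4°C, and soluble protein was the supernatant after 21,000xg for 90 min, measured by TMTpro 16plex LC-MS/MS with channel sums equalised. Thermal stability values, relative to control samples and from duplicates, are log2 fold changes.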

ibrutinib = compound: C=CC(=O)N1CCC[C@@H](n2nc(-c3ccc(Oc4ccccc4)cc3)c3c(N)ncnc32)C1 [ibrutinib]
In short: as §1

[1] = compound: CC(=O)c1cnc2ccc(-c3cc(Cl)c(O)c(Cl)c3)nc2c1N[C@H]1CC[C@H](CN(C)C)CC1
In short: as §1

ralimetinib = compound: CC(C)(C)Cn1c(N)nc2ccc(-c3[nH]c(C(C)(C)C)nc3-c3ccc(F)cc3)nc21 [ralimetinib]
In short: as §1

[2] = compound: CC(C)(O)CC(=O)NCCn1ccc2ncnc(Nc3ccc(Oc4cccc(C(F)(F)F)c4)c(Cl)c3)c21
In short: as §1

[3] = compound: CC(C)C1=C2N=C(C=C(N2N=C1)NCC3=CC=CC=C3)NCCCCCCN
In short: as §1

[4] = compound: CC(C)C[C@@H](C=O)NC(=O)[C@H](CC(C)C)NC(=O)[C@H](CC(C)C)NC(=O)OCc1ccccc1
In short: as §1

pinometostat = compound: CC(C)N(C[C@H]1O[C@@H](n2cnc3c(N)ncnc32)[C@H](O)[C@@H]1O)[C@H]1C[C@@H](CCc2nc3cc(C(C)(C)C)ccc3[nH]2)C1 [pinometostat]
In short: as §1

[5] = compound: CC1=C(C(CC(=O)N1)C2=CC=C(C=C2)C(F)(F)F)C(=O)NC3=C(C=C4C(=C3)C=NN4)F
In short: as §1

[6] = compound: CC1=C(C2=C(C=C1)C(=O)C3=CC=CC=C3N2CCCN)C
In short: as §1

[7] = compound: CC1=C(C=C(C=C1)NC(=O)C2=CC(=CC=C2)C(C)(C)C#N)NC3=CC4=C(C=C3)N=CN(C4=O)C
In short: as §1

[8] = compound: CC1=C(C=C(C=C1)NC(=O)C2=CC(=CC=C2)N(C)C)NC(=O)C3=CC=C(C=C3)O
In short: as §1

[9] = compound: CC1=CC=C(C=C1)SC2=C3C=C(SC3=CN=C2)C(=O)N
In short: as §1

[10] = compound: CC1=NC(=CC=C1)C2=C(N=C(N2)C(C)(C)C)C3=CC4=NC=CN=C4C=C3
In short: as §1

Nexturastat A = compound: CCCCN(Cc1ccc(C(=O)NO)cc1)C(=O)Nc1ccccc1 [Nexturastat A]
In short: as §1

vemurafenib = compound: CCCS(=O)(=O)Nc1ccc(F)c(C(=O)c2c[nH]c3ncc(-c4ccc(Cl)cc4)cc23)c1F [vemurafenib]
In short: as §1

[11] = compound: CCCS(=O)(=O)Nc1ccc(F)c(C(=O)c2c[nH]c3ncc(Cl)cc23)c1F
In short: as §1

[12] = compound: CCCc1cc(C)[nH]c(=O)c1CNC(=O)c1cc(-c2ccnc(N3CCN(C)CC3)c2)cc2c1cnn2C(C)C
In short: as §1

givinostat = compound: CCN(CC)Cc1ccc2cc(COC(=O)Nc3ccc(C(=O)NO)cc3)ccc2c1 [givinostat]
In short: as §1

barasertib = compound: CCN(CCCOc1ccc2c(Nc3cc(CC(=O)Nc4cccc(F)c4)[nH]n3)ncnc2c1)CCOP(=O)(O)O [barasertib]
In short: as §1

Measured: log2 fold change

SAAL1 (UniProt Q96ER3)
UniProt Q96ER3, sequence (Q96ER3 whole entry, looked up): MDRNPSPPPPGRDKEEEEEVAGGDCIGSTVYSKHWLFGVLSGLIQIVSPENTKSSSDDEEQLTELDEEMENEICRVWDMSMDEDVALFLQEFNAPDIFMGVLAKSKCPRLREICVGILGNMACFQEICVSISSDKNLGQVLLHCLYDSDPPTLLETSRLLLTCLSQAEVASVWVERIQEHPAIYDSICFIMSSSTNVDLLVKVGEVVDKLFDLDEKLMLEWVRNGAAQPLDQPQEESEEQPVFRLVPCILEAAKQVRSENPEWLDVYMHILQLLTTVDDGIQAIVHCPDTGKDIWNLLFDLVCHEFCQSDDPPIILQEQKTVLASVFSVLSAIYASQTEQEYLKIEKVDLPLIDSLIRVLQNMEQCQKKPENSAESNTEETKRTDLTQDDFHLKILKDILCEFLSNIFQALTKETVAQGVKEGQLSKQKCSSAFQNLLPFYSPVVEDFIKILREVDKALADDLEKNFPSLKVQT
inactive: IRAK-1-4 Inhibitor I 0.019 | ibrutinib -0.035 | ralimetinib -0.033 | [2] -0.112 | [3] 0.012 | [4] 0.032 | pinometostat 0.073 | [5] 0.026 | [7] 0.004 | [8] -0.008 | [9] 0.006 | [10] 0.009 | Nexturastat A -0.078 | vemurafenib -0.017 | [11] 0.035 | [12] -0.014 | givinostat -0.059 | barasertib 0.046
active: [1] 0.578 | [6] 0.239

RAB3GAP2 (UniProt Q9H2M9)
UniProt Q9H2M9, sequence (Q9H2M9 whole entry, looked up): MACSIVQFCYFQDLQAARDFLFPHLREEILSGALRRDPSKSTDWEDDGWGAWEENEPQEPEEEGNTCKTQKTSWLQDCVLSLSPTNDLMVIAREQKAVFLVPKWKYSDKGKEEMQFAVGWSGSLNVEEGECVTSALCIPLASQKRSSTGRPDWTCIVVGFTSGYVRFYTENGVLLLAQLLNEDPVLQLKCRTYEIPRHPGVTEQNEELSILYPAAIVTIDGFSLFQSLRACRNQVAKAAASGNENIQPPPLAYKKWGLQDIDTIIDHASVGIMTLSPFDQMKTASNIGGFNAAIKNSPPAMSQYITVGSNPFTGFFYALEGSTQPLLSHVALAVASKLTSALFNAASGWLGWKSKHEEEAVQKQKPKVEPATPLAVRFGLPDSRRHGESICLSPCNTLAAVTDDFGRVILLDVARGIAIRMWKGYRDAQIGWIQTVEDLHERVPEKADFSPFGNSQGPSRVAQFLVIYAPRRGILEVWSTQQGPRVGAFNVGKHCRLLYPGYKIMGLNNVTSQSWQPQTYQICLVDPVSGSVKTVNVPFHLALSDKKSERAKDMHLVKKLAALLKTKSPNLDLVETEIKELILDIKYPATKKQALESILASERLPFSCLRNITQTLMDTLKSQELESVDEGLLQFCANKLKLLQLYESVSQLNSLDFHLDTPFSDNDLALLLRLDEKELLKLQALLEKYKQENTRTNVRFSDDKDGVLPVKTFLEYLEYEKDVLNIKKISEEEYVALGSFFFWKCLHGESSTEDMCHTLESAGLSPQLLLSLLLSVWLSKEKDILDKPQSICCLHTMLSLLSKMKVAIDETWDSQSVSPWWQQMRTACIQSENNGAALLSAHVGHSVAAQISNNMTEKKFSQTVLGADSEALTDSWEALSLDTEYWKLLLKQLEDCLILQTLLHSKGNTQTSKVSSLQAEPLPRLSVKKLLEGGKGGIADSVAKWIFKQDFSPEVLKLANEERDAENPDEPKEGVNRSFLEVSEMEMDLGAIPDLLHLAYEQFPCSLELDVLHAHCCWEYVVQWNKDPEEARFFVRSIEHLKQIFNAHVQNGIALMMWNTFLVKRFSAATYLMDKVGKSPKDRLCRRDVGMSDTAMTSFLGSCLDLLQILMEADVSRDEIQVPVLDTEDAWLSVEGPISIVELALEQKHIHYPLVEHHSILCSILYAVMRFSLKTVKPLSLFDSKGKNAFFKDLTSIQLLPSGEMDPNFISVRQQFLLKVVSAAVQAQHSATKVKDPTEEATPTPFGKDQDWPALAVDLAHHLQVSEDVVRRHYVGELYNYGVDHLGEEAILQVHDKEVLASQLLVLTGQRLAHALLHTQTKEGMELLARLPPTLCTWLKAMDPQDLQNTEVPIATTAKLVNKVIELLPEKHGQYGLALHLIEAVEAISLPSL
inactive: IRAK-1-4 Inhibitor I -0.079 | ibrutinib -0.016 | [1] -0.031 | ralimetinib 0.03 | [2] 0 | [4] 0.026 | pinometostat 0.115 | [5] 0.004 | [6] -0.016 | [7] -0.001 | [8] -0.018 | [9] 0.017 | [10] -0.029 | Nexturastat A 0.215 | vemurafenib 0.06 | [11] 0.026 | [12] 0.092 | givinostat 0.106 | barasertib 0.068
active: [3] -0.26

SENP6 (UniProt Q9GZR1)
UniProt Q9GZR1, sequence (Q9GZR1 whole entry, looked up): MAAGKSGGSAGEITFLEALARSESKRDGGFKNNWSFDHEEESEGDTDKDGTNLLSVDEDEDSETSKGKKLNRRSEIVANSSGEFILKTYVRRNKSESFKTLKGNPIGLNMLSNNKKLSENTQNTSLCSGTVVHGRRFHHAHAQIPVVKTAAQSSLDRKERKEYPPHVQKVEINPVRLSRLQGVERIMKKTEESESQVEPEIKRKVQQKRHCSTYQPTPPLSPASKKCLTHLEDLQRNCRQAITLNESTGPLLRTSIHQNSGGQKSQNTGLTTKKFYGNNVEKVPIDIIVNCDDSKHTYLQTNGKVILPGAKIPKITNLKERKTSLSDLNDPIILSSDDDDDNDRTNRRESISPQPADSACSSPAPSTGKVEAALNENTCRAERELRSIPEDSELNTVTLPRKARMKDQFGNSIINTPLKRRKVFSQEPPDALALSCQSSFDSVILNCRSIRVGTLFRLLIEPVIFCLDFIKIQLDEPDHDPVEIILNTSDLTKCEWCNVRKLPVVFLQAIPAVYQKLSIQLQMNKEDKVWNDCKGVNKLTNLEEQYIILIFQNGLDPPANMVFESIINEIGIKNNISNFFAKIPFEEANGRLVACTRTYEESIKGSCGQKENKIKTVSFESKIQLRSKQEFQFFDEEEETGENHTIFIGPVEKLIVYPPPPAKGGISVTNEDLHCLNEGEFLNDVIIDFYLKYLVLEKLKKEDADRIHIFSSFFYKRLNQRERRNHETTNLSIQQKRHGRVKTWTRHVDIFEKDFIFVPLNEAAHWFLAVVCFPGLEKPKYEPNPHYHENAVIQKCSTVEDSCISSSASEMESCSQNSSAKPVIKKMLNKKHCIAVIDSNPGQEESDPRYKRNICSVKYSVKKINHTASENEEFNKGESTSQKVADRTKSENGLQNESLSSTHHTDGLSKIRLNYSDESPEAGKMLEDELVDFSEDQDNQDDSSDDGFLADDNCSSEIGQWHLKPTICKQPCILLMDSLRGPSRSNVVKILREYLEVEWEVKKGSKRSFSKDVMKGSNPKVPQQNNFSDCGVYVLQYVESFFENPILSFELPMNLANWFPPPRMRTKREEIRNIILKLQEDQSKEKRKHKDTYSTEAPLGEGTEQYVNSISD
inactive: IRAK-1-4 Inhibitor I 0.005 | ibrutinib -0.018 | [1] -0.063 | ralimetinib -0.031 | [2] -0.058 | [3] 0.094 | [4] 0.043 | pinometostat 0.004 | [5] -0.028 | [6] 0.057 | [7] -0.048 | [8] -0.006 | [9] 0.037 | [10] -0.007 | Nexturastat A 0.247 | vemurafenib -0.028 | [11] -0.01 | [12] 0.077 | givinostat 0.057 | barasertib -0.026

SCD (UniProt O00767)
UniProt O00767, sequence (O00767 whole entry, looked up): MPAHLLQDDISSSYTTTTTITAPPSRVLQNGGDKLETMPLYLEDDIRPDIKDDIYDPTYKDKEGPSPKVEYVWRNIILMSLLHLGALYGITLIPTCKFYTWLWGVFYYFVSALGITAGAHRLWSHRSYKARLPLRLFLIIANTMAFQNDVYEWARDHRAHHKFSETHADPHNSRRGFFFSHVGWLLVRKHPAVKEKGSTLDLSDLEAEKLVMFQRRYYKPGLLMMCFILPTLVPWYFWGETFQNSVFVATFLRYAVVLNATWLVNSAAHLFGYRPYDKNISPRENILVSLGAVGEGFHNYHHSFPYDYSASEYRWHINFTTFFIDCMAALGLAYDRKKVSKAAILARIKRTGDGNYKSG
inactive: IRAK-1-4 Inhibitor I 0.048 | ibrutinib -0.023 | [1] 0.008 | ralimetinib -0.148 | [2] -0.046 | [3] -0.222 | [4] 0.101 | pinometostat 0 | [5] 0.024 | [6] -0.027 | [7] -0.076 | [8] 0.037 | [9] 0.038 | [10] 0.078 | Nexturastat A -0.121 | vemurafenib 0.022 | [11] -0.053 | [12] -0.021 | barasertib 0.003
active: givinostat -0.457

RPS5 (UniProt P46782)
inactive: IRAK-1-4 Inhibitor I -0.137 | ibrutinib 0.045 | [1] 0.083 | ralimetinib 0.103 | [2] 0 | [3] -0.015 | [4] -0.019 | pinometostat 0.091 | [5] 0.034 | [7] 0.012 | [8] 0 | [9] 0.001 | [10] -0.038 | Nexturastat A 0.126 | vemurafenib -0.034 | [11] -0.066 | [12] 0.038 | givinostat -0.014 | barasertib -0.1
active: [6] -0.551

RANBP2 (UniProt P49792)
inactive: IRAK-1-4 Inhibitor I 0.024 | ibrutinib 0.035 | [1] 0.081 | ralimetinib 0.022 | [2] -0.043 | [3] -0.136 | [4] 0.024 | pinometostat -0.017 | [5] 0.169 | [6] 0.076 | [7] 0.089 | [8] -0.07 | [9] -0.041 | [10] 0.04 | Nexturastat A 0.221 | vemurafenib -0.086 | [11] 0.03 | [12] -0.072 | givinostat 0.046 | barasertib 0.036

SLC19A1 (UniProt P41440)
inactive: IRAK-1-4 Inhibitor I 0.017 | ibrutinib -0.025 | [1] -0.034 | ralimetinib 0.005 | [2] -0.061 | [3] 0.104 | [4] 0.045 | pinometostat 0.052 | [5] -0.045 | [6] 0.073 | [7] 0.112 | [8] -0.054 | [9] -0.019 | [10] -0.023 | Nexturastat A -0.107 | vemurafenib 0.002 | [11] -0.031 | [12] -0.018 | givinostat 0.007 | barasertib -0.011

RAC1 (UniProt P63000)
inactive: IRAK-1-4 Inhibitor I -0.053 | ibrutinib 0.036 | [1] 0.038 | ralimetinib -0.01 | [2] 0.27 | [3] 0.051 | [4] -0.026 | pinometostat -0.127 | [5] -0.093 | [6] -0.002 | [7] 0.14 | [8] -0.002 | [9] -0.055 | [10] 0.241 | Nexturastat A -0.021 | vemurafenib -0.046 | [11] -0.008 | [12] 0.032 | givinostat -0.059 | barasertib -0.026

RDH11 (UniProt Q8TC12)
UniProt Q8TC12, sequence (Q8TC12 whole entry, looked up): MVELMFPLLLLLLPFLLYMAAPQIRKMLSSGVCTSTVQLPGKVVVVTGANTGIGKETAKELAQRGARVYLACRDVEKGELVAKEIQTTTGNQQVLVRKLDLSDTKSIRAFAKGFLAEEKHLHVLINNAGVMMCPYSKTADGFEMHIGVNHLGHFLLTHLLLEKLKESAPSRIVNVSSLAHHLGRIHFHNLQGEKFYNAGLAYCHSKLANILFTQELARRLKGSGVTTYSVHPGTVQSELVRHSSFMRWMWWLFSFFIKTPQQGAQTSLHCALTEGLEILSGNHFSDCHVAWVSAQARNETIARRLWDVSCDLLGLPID
active: [3] -0.74
inactive: IRAK-1-4 Inhibitor I 0.032 | ibrutinib 0.067 | [1] -0.145 | ralimetinib 0.059 | [2] -0.126 | [4] 0.117 | pinometostat 0.013 | [5] -0.028 | [6] 0.103 | [7] 0.068 | [8] -0.054 | [9] 0.019 | [10] -0.016 | Nexturastat A 0.011 | vemurafenib 0.042 | [11] 0.035 | [12] 0.007 | givinostat 0.066 | barasertib 0.057

RRAS2 isoform 4 (UniProt P62070)
UniProt P62070, sequence (P62070 whole entry, looked up): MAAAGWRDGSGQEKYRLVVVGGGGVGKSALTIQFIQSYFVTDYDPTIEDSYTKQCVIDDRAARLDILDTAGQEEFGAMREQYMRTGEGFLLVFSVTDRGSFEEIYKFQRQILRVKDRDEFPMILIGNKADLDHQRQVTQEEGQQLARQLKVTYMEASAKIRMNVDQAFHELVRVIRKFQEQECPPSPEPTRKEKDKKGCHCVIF
inactive: IRAK-1-4 Inhibitor I 0.011 | ibrutinib 0.097 | [1] -0.009 | ralimetinib -0.023 | [2] 0.242 | [3] 0.077 | [4] 0.005 | pinometostat -0.034 | [5] -0.019 | [6] 0.077 | [7] -0.016 | [8] -0.02 | [9] -0.009 | [10] -0.021 | Nexturastat A -0.015 | vemurafenib 0.011 | [11] -0.037 | [12] -0.034 | givinostat -0.017 | barasertib -0.049

RHEB (UniProt Q15382)
UniProt Q15382, sequence (Q15382 whole entry, looked up): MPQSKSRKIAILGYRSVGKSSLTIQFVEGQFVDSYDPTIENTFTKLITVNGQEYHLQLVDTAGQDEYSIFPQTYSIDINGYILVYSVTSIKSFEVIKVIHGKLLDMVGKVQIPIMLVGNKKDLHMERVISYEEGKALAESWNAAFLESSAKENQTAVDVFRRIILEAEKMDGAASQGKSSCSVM
inactive: IRAK-1-4 Inhibitor I 0.006 | ibrutinib -0.016 | [1] -0.04 | ralimetinib -0.112 | [2] -0.01 | [3] 0.027 | [4] -0.055 | pinometostat -0.035 | [5] -0.014 | [6] 0.093 | [7] 0.008 | [8] -0.002 | [9] 0.008 | [10] 0.052 | vemurafenib -0.004 | [11] 0.021 | [12] -0.026 | givinostat -0.009 | barasertib 0.014
active: Nexturastat A -0.277

RPS6KA1 isoform 2 (UniProt Q15418)
UniProt Q15418, sequence (Q15418 whole entry, looked up): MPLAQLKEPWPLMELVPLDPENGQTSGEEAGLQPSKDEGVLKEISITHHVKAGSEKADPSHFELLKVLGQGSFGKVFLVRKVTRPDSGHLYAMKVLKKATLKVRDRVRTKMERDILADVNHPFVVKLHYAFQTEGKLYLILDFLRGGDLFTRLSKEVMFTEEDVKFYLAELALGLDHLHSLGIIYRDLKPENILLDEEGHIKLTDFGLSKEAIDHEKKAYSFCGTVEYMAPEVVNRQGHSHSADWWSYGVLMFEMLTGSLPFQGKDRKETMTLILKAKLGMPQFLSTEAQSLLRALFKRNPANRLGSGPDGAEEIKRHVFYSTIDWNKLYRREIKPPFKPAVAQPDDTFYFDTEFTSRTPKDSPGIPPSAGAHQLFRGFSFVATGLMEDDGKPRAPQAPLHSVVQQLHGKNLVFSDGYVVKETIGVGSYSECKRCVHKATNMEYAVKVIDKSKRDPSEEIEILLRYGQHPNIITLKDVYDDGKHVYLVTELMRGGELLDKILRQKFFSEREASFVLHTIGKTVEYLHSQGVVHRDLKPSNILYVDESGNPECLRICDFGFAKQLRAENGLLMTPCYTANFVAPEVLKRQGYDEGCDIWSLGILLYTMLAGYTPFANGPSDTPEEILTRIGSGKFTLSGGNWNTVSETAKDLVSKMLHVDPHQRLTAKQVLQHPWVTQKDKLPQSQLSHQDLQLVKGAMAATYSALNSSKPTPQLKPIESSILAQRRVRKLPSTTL
inactive: IRAK-1-4 Inhibitor I -0.013 | ibrutinib -0.062 | [1] -0.167 | [2] -0.092 | [3] -0.164 | [4] 0.059 | pinometostat -0.006 | [5] 0.017 | [6] 0.018 | [7] -0.016 | [8] -0.187 | [9] 0.033 | [10] 0.078 | Nexturastat A 0.004 | vemurafenib 0.016 | [11] 0.046 | [12] 0.071 | givinostat -0.141 | barasertib 0.029
active: ralimetinib -0.429

RAB3IL1 (UniProt Q8TBN0)
inactive: IRAK-1-4 Inhibitor I 0.018 | ibrutinib -0.009 | [1] 0.018 | ralimetinib 0.064 | [2] -0.036 | [3] -0.014 | [4] 0.057 | pinometostat -0.029 | [5] -0.004 | [6] 0.037 | [7] 0.005 | [8] 0.002 | [9] 0.008 | [10] 0.02 | Nexturastat A -0.124 | vemurafenib 0.018 | [11] 0.062 | [12] -0.025 | givinostat -0.024 | barasertib 0.015

SEC16A isoform 5 (UniProt O15027)
active: [3] -0.282
inactive: IRAK-1-4 Inhibitor I -0.136 | ibrutinib -0.062 | [1] -0.069 | ralimetinib 0.172 | [2] -0.177 | [4] 0.046 | pinometostat 0.097 | [5] -0.027 | [6] 0.025 | [7] -0.079 | [8] -0.042 | [9] 0.036 | [10] -0.001 | Nexturastat A 0.044 | vemurafenib 0.035 | [11] -0.031 | [12] 0.061 | givinostat 0.09 | barasertib 0.043

SLBP (UniProt Q14493)
inactive: IRAK-1-4 Inhibitor I -0.123 | ibrutinib -0.162 | ralimetinib -0.068 | [2] -0.09 | [3] -0.206 | [4] 0.162 | pinometostat -0.034 | [5] 0.098 | [6] -0.126 | [7] -0.012 | [8] -0.08 | [9] 0.019 | [10] 0.099 | Nexturastat A -0.218 | vemurafenib 0.028 | [11] 0.057 | [12] 0.024 | givinostat 0.055 | barasertib 0.06
active: [1] -0.38
